40 compounds from PubChem BioAssay (NCI) can be followed below.

Each structure is given as a SMILES string. This is part of a sample that, as a whole, favours compounds with a hit. Of some 83,000 tested, about 20% had one in any assay.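 Growth was measured after 48 h exposure to one concentration of compound in 96-well plates. Values under 10 count as active.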 Unmarked numbers belong to inactive results. Calls of active or inactive are those of the source.

The first test concerns PC-3 prostate. The test can be described thus: NCI-60 one-dose screen, 48 h (100 = growth as untreated, 0 = no growth, -100 = all killed). The settings on record: 10 µM unless noted.
Take `COc1cc(C(=O)c2c(N)ncn2-c2ccccc2)cc(OC)c1OC`: the growth was 78.5%.

As for `CCn1c2ccc(O)cc2c2c(C)c3c[n+](C(C)C)ccc3c(C)c21`, the growth was 61%.

Take `Cc1cc2nc(-c3c(-c4ccc(F)cc4)nc4sccn34)[nH]c2cc1C`: the growth is 90.5%.

As to `Oc1c(I)cc(-c2nc3ccccc3s2)cc1CN(Cc1ccccn1)Cc1ccccn1`, the growth was 28.3%.

As to `CC1(C)CC[C@]2(C(=O)N3CCOCC3)CC[C@]3(C)C(=CC[C@@H]4[C@@]5(C)C/C(=C/c6ccncc6)C(=O)C(C)(C)[C@@H]5CC[C@]43C)[C@@H]2C1`, the growth is 10.9%.

With `COc1ccc(-c2oc(=O)ccc2-c2cc(OC)c(OC)c(OC)c2)cc1O`, the growth is 38.1%.

In the case of `CC[C@H](C)[C@H](NC(=O)[C@H](CCCNC(=N)N)NC(=O)[C@H](Cc1c[nH]c2ccccc12)NC(=O)[C@@H](NC(=O)[C@H](CCCCN)NC(=O)[C@H](CCCCN)NC(=O)[C@@H](NC(=O)[C@@H](NC(=O)[C@@H](NC(=O)[C@H](CCCCN)NC(=O)[C@H](Cc1ccccc1)NC(=O)[C@H](CCCCN)NC(=O)[C@H](CCCCN)NC(=O)[C@H](Cc1ccccc1)NC(=O)[C@@H](NC(=O)[C@@H](N)CCCCN)[C@@H](C)CC)[C@@H](C)O)[C@@H](C)CC)[C@@H](C)CC)C(C)C)C(=O)N[C@@H](Cc1ccccc1)C(=O)NCC(=O)N[C@@H](CCCNC(=N)N)C(=O)N[C@@H](Cc1ccccc1)C(N)=O`, the growth is -25.9% (active).

For `Cc1c(Cl)cccc1C(=O)Nc1nc2c(s1)CN(C(=O)Nc1cccc(C(F)(F)F)c1)CC2`, the growth was 6.43% (active).

As to `COc1cc2nc(Nc3cccc(F)c3)nc(Nc3cc(C)[nH]n3)c2cc1OC`, the growth was -81% [20 µM] (active).

Consider `CCC(CC)(N(CC(=O)O)CC(=O)O)C(CC)(CC)N(CC(=O)O)CC(=O)O`, for which the growth is 85.1%.

For the compound `CCOC(=O)c1c(-c2ccc(Cl)cc2)c(C#N)c2c(C#N)c(N)nn2c1N`, the growth is 59.3%.

With `O=C(/C=C/c1cccc(Cl)c1)c1cccc(OCCCCOc2cccc(C(=O)/C=C/c3cccc(Cl)c3)c2)c1`, the growth is 92.2%.

Take `NC(CSC(c1ccccc1)(c1ccccc1)c1ccc2c(c1)OCO2)C(=O)O` (stereo not given): the growth is 18.7%.

Consider `O=C1NC(=O)c2c1c1c3ccccc3[nH]c1c1oc3ccc(F)cc3c21`, for which the growth is 45%.

On to `O=c1ccc2nc(C(F)(F)F)nn(-c3ccccc3)c-2c1`, for which the growth is 84.6%.

As for `CCNc1nc(-c2ccc(F)cc2)c(C#N)c(=O)n1C`, the growth is 42.8%.

Turning to `Clc1nccc2c(-c3csc(-c4c[nH]c5ccccc45)n3)c[nH]c12`, the growth was 40.1%.

In the case of `C=C(C)[C@@H]1CC[C@]2(CO)CC[C@]3(C)[C@H](CC[C@@H]4[C@@]5(C)CCC(NCCc6ccc(O)cc6)C(C)(C)[C@@H]5CC[C@]43C)[C@@H]12` (stereo not given in full), the growth was -84.2% (active).

`CCCCCCCCCCCCCCCCOC(=O)c1c(C)[nH]c(/C=C2\N=C(c3ccc[nH]3)C=C2OC)c1C`: the growth is 45.6%.

For `COc1ccc(-c2ccc(-c3ccc(C(=N)N)cn3)s2)cc1`, the growth is 65.5%.

Consider `COc1cc(-c2nc(SCCC(C)C)nc(N3CCOCC3)c2C#N)cc(OC)c1OC`, for which the growth is 62.3%.

Regarding `Cc1cc2oc(=O)cc(CP(=O)(O)O)c2cc1O`, the growth was 94.9%.

On to `O=C1/C=C/[C@@H](O)[C@@H]2C[C@@H](O)C[C@H]2/C=C/CCC[C@H](CCOCc2ccccc2)O1`, for which the growth was 16.5%.

As to `O[C@@H](c1cc(C(F)(F)F)nc2c(C(F)(F)F)cccc12)[C@H]1CCCCN1`, the growth is 49.4%.

For the compound `O=C1CCCc2nc3sc4c(=O)n(-c5ccccc5Cl)nnc4c3cc21`, the growth was 83.6%.

With `O=C(CCC(=O)c1nc2ncccc2[nH]1)NN1C(=O)CSC1c1ccc(Cl)cc1` (stereo not given), the growth is 94.3%.

Regarding `Cc1[nH]c(C(=O)Nc2cccc(OC3CCNCC3)c2)c(Cl)c1Cl`, the growth is 62.9%.

Turning to `CCOC(=O)C(=Cc1cccc(C#N)c1)C(=O)OCC`, the growth was 62.8%.

With `C=CCn1c(SCC(=O)Nc2ccc(C(=O)/C=C/c3ccc(OC)cc3)cc2)nnc1-c1ccccc1`, the growth is 67.1%.

With `COc1ccc(/C=C/C(=O)c2cc3c(N)c(C(=O)Nc4ccccc4C)sc3nc2C)cc1`, the growth was 25%.

`CS(=O)(=O)Cc1cnc(C2OCCO2)s1`: the growth is 92.2%.

For the compound `COc1ccc(C2=Nc3c(N)ncnc3NC(c3cccc(Nc4ccnc5cc(C(F)(F)F)ccc45)c3)C2)cc1` (stereo not given), the growth is 42.2%.

As for `NS(=O)(=O)c1ccc(N/C=C/C(=O)c2cc3ccccc3oc2=O)cc1`, the growth is 93.7%.

For another test, the system named is SK-MEL-5 melanoma. The description is as above. The settings on record: 10 µM unless noted.
Turning to `COc1cc(C(=O)c2c(N)ncn2-c2ccccc2)cc(OC)c1OC`, the growth is 89.5%.

As to `CCn1c2ccc(O)cc2c2c(C)c3c[n+](C(C)C)ccc3c(C)c21`, the growth is 57.1%.

As for `Cc1cc2nc(-c3c(-c4ccc(F)cc4)nc4sccn34)[nH]c2cc1C`, the growth is 86.3%.

Consider `Oc1c(I)cc(-c2nc3ccccc3s2)cc1CN(Cc1ccccn1)Cc1ccccn1`, for which the growth is -78.3% (active).

Consider `CC(C)(CO)N(CCO)CCO`, for which the growth is 97.1%.

As for `CC1(C)CC[C@]2(C(=O)N3CCOCC3)CC[C@]3(C)C(=CC[C@@H]4[C@@]5(C)C/C(=C/c6ccncc6)C(=O)C(C)(C)[C@@H]5CC[C@]43C)[C@@H]2C1`, the growth is -63.5% (active).

In the case of `Cc1cccc(NC(=O)CSc2nc3ccc([N+](=O)[O-])cc3[nH]2)c1`, the growth is 52%.

As to `COc1ccc(-c2oc(=O)ccc2-c2cc(OC)c(OC)c(OC)c2)cc1O`, the growth is 12.1%.

Take `O=C(O)c1cccc(N/C=C/C(=O)c2cc3cc(Br)ccc3oc2=O)c1`: the growth is 97.7%.

Take `CC[C@H](C)[C@H](NC(=O)[C@H](CCCNC(=N)N)NC(=O)[C@H](Cc1c[nH]c2ccccc12)NC(=O)[C@@H](NC(=O)[C@H](CCCCN)NC(=O)[C@H](CCCCN)NC(=O)[C@@H](NC(=O)[C@@H](NC(=O)[C@@H](NC(=O)[C@H](CCCCN)NC(=O)[C@H](Cc1ccccc1)NC(=O)[C@H](CCCCN)NC(=O)[C@H](CCCCN)NC(=O)[C@H](Cc1ccccc1)NC(=O)[C@@H](NC(=O)[C@@H](N)CCCCN)[C@@H](C)CC)[C@@H](C)O)[C@@H](C)CC)[C@@H](C)CC)C(C)C)C(=O)N[C@@H](Cc1ccccc1)C(=O)NCC(=O)N[C@@H](CCCNC(=N)N)C(=O)N[C@@H](Cc1ccccc1)C(N)=O`: the growth is 3.57% (active).

On to `CCOC(=O)c1c(C)nc2c(c1N)CC(=O)N2Cc1cc(OC)c(OC)c(OC)c1`, for which the growth is 23%.

Consider `Cc1c(Cl)cccc1C(=O)Nc1nc2c(s1)CN(C(=O)Nc1cccc(C(F)(F)F)c1)CC2`, for which the growth was 2.35% (active).

As to `COc1cc2nc(Nc3cccc(F)c3)nc(Nc3cc(C)[nH]n3)c2cc1OC`, the growth was -90.1% [20 µM] (active).

For `CCC(CC)(N(CC(=O)O)CC(=O)O)C(CC)(CC)N(CC(=O)O)CC(=O)O`, the growth was 105%.

Consider `O=C(O)c1cn(C2CC2)c2cc(N3CCN(C(=O)N/N=C/c4ccccc4)CC3)c(F)cc2c1=O`, for which the growth is 94.9%.

As to `COc1ncc2cc1NS(=O)(=O)c1cccc(c1)C(=O)NCC1=CC=C(S1)c1ncnc3c1SC2=C3C`, the growth was -38.2% (active).

Turning to `CCOC(=O)c1c(-c2ccc(Cl)cc2)c(C#N)c2c(C#N)c(N)nn2c1N`, the growth was 52.3%.

`O=C(/C=C/c1cccc(Cl)c1)c1cccc(OCCCCOc2cccc(C(=O)/C=C/c3cccc(Cl)c3)c2)c1`: the growth was 98.6%.

With `NC(CSC(c1ccccc1)(c1ccccc1)c1ccc2c(c1)OCO2)C(=O)O` (stereo not given), the growth was 8.31% (active).

With `O=C1NC(=O)c2c1c1c3ccccc3[nH]c1c1oc3ccc(F)cc3c21`, the growth is 53%.

Turning to `O=c1ccc2nc(C(F)(F)F)nn(-c3ccccc3)c-2c1`, the growth is 32.7%.

For `CCNc1nc(-c2ccc(F)cc2)c(C#N)c(=O)n1C`, the growth was 57.3%.

`Clc1nccc2c(-c3csc(-c4c[nH]c5ccccc45)n3)c[nH]c12`: the growth is 55.8%.

For the compound `C=C(C)[C@@H]1CC[C@]2(CO)CC[C@]3(C)[C@H](CC[C@@H]4[C@@]5(C)CCC(NCCc6ccc(O)cc6)C(C)(C)[C@@H]5CC[C@]43C)[C@@H]12` (stereo not given in full), the growth is -95.4% (active).

With `CCCCCCCCCCCCCCCCOC(=O)c1c(C)[nH]c(/C=C2\N=C(c3ccc[nH]3)C=C2OC)c1C`, the growth was -80.8% (active).

Regarding `COc1ccc(-c2ccc(-c3ccc(C(=N)N)cn3)s2)cc1`, the growth is 85%.

As to `COc1cc(-c2nc(SCCC(C)C)nc(N3CCOCC3)c2C#N)cc(OC)c1OC`, the growth is 102%.

`Cc1cc2oc(=O)cc(CP(=O)(O)O)c2cc1O`: the growth is 99.2%.

Regarding `O=C1/C=C/[C@@H](O)[C@@H]2C[C@@H](O)C[C@H]2/C=C/CCC[C@H](CCOCc2ccccc2)O1`, the growth is -88.3% (active).

In the case of `O[C@@H](c1cc(C(F)(F)F)nc2c(C(F)(F)F)cccc12)[C@H]1CCCCN1`, the growth was 82%.

Take `O=C1CCCc2nc3sc4c(=O)n(-c5ccccc5Cl)nnc4c3cc21`: the growth was 87.9%.

On to `O=C(CCC(=O)c1nc2ncccc2[nH]1)NN1C(=O)CSC1c1ccc(Cl)cc1` (stereo not given), for which the growth was 104%.

Take `Cc1[nH]c(C(=O)Nc2cccc(OC3CCNCC3)c2)c(Cl)c1Cl`: the growth was 85.5%.

Turning to `CCOC(=O)C(=Cc1cccc(C#N)c1)C(=O)OCC`, the growth is 85.8%.

On to `C=CCn1c(SCC(=O)Nc2ccc(C(=O)/C=C/c3ccc(OC)cc3)cc2)nnc1-c1ccccc1`, for which the growth was 92.2%.

Consider `COc1ccc(/C=C/C(=O)c2cc3c(N)c(C(=O)Nc4ccccc4C)sc3nc2C)cc1`, for which the growth is 17.7%.

As for `O=C1NC(=O)c2c1c1c3ccccc3[nH]c1c1oc3cc(Br)ccc3c21`, the growth is 55.9%.
